Experimental data reported in the antibiotic and cytotoxicity screens of Wong et al. (2023).
Among all 39,000 compounds or so, about 3,300 (8.5%) were called active. Shown is part of a subset that was picked to be rich in actives.

tested on: HepG2; experiment: cytotoxicity call (relative viability < 0.9); conditions: 10 µM

SMILES	cytotoxicity call
CC(C)C(C)C=CC(C)C1CCC2C3=CC=C4CC(O)CCC4(C)C3CCC21C (centres undefined)	inactive
CNCCC=C1c2ccccc2CCc2ccccc21.Cl	active
C[C@@H]1CN([C@@H](C)CO)C(=O)c2cccc(NC(=O)c3cnccn3)c2O[C@@H]1CN(C)Cc1ccncc1	inactive
C[C@@H]1CCCCO[C@H](CN(C)Cc2ccc(Cl)c(Cl)c2)[C@@H](C)CN([C@H](C)CO)C(=O)c2cc(NS(=O)(=O)c3ccc(Cl)cc3)ccc2O1	active
CC(C)=CCC/C(C)=C/CC/C(C)=C/CCC(=O)OC/C=C(\C)CCC=C(C)C	inactive
C[C@@H]1CN([C@@H](C)CO)C(=O)Cc2cc(NC(=O)CCN3CCOCC3)ccc2O[C@H]1CN(C)C(=O)Nc1ccc2c(c1)OCO2	inactive
C[C@H]1CC/C=C\[C@H]2O[C@@]34C=CCN(c5ccc(Cl)cc5)C(=O)[C@H]3N(CCO)C(=O)[C@]4(C)[C@@H]2C(=O)O1	inactive
COC(=O)Nc1nc2cc(C(=O)c3cccs3)ccc2[nH]1	inactive
Cc1noc(C)c1NC(=O)N(C)C[C@H]1Oc2ccc(NS(=O)(=O)c3ccccc3)cc2C(=O)N([C@H](C)CO)C[C@H]1C	inactive
C[C@H]1CN([C@@H](C)CO)C(=O)Cc2cc(NC(=O)Nc3ccc(F)cc3)ccc2O[C@@H]1CN(C)C(=O)Nc1ccc(C(F)(F)F)cc1	inactive
C[C@@H]1CCCCO[C@@H](CN(C)CC2CCCCC2)[C@H](C)CN([C@H](C)CO)C(=O)c2cc(NC(=O)Nc3cccc4ccccc34)ccc2O1	active
C[C@@H]1CN([C@@H](C)CO)C(=O)c2cc(NC(=O)Nc3ccc(C(F)(F)F)cc3)ccc2O[C@@H]1CN(C)S(=O)(=O)c1ccc(F)cc1	active
CCCSc1ccc2nc(NC(=O)OC)[nH]c2c1	active
COc1ccc(NC(=O)N2C[C@H](O)COC[C@@H]3O[C@@H](CC(=O)NC4Cc5ccccc5C4)CC[C@H]32)cc1	inactive
Cc1ccc(S(=O)(=O)N(C)C[C@H]2Oc3ccc(NC(=O)Nc4ccc(C(F)(F)F)cc4)cc3CC(=O)N([C@H](C)CO)C[C@@H]2C)cc1	inactive
CC(C)NC(=O)N(C)C[C@H]1Oc2ccc(NS(=O)(=O)c3cn(C)cn3)cc2CC(=O)N([C@@H](C)CO)C[C@@H]1C	inactive
C[C@@H]1CN([C@H](C)CO)C(=O)Cc2cc(NS(=O)(=O)c3ccc(F)cc3)ccc2O[C@@H]1CN(C)S(=O)(=O)c1cn(C)cn1	inactive
CC(C)NC(=O)N(C)C[C@H]1Oc2ccc(NC(=O)Nc3ccc4c(c3)OCO4)cc2CC(=O)N([C@H](C)CO)C[C@H]1C	inactive
COc1ccc(NC(=O)N(C)C[C@H]2Oc3c(NS(C)(=O)=O)cccc3C(=O)N([C@@H](C)CO)C[C@H]2C)cc1	inactive
COc1ccc(NC(=O)Nc2ccc3c(c2)C(=O)N([C@H](C)CO)C[C@H](C)[C@H](CN(C)Cc2ccncc2)OCCCC[C@@H](C)O3)cc1	inactive

SMILES	cytotoxicity call
COc1ccc(C#Cc2ccc3c(c2)O[C@@H](CN(C)C(=O)CN2CCOCC2)[C@H](C)CN([C@@H](C)CO)S3(=O)=O)cc1	inactive
CC(C)NC(=O)N(C)C[C@@H]1Oc2ccc(NS(=O)(=O)c3ccc(Cl)cc3)cc2C(=O)N([C@@H](C)CO)C[C@H]1C	inactive
C[C@@H]1CN([C@H](C)CO)C(=O)c2cc(NS(=O)(=O)c3ccc(Cl)cc3)ccc2O[C@@H](C)CCCCO[C@@H]1CN(C)Cc1ccccc1	inactive
C[C@H](CO)N1C[C@H](C)[C@@H](CN(C)Cc2ccncc2)Oc2cc(C#CCN(C)C)ccc2S1(=O)=O	inactive
O=C(C[C@@H]1CC[C@H]2[C@@H](COC[C@H](O)CN2S(=O)(=O)c2cccc(F)c2)O1)NCc1ccc(Cl)c(Cl)c1	inactive
C[C@H]1CN([C@@H](C)CO)C(=O)c2cc(C#CCN(C)C)cnc2O[C@@H]1CN(C)C(=O)CCN1CCCCC1	inactive
COc1ccc(S(=O)(=O)N(C)C[C@@H]2Oc3ccc(N(C)C)cc3C(=O)N([C@H](C)CO)C[C@@H]2C)cc1	inactive
COc1cc2c(cc1OC)C(=O)OC2	inactive
O=C(C[C@@H]1CC[C@H]2[C@@H](COC[C@@H](O)CN2C(=O)Nc2ccc(Cl)cc2)O1)NC1Cc2ccccc2C1	inactive
Cc1cc(C(C)(C)C)c(O)c(C(C)(C)C)c1	active
CO[C@H]1CN(C)C(=O)c2ccc(NC(=O)NC(C)C)cc2OC[C@H](C)N(Cc2ccc(-c3ccccn3)cc2)C[C@@H]1C	inactive
CN1C(=O)c2cc(NC(=O)c3ccc(C(F)(F)F)cc3)ccc2OC[C@@H]2O[C@H](CC(=O)NC3Cc4ccccc4C3)CC[C@H]21	inactive
C[C@@H]1CCCCO[C@H](CN(C)C(=O)c2ccncc2)[C@@H](C)CN([C@H](C)CO)C(=O)c2cc(NC(=O)C3CCCCC3)ccc2O1	inactive
COc1ccc(S(=O)(=O)N(C)C[C@H]2Oc3ccc(NS(=O)(=O)c4c(C)noc4C)cc3CC(=O)N([C@H](C)CO)C[C@@H]2C)cc1	inactive
COc1ccc(cc1)S(=O)(=O)N1C[C@]2(C1)CN([C@H](CO)c1c2c2ccc(cc2n1C)OC)C(=O)CN(C)C	active
NCCc1ccc(O)c(O)c1	inactive
Cc1noc(C)c1S(=O)(=O)Nc1ccc2c(c1)C(=O)N([C@@H](C)CO)C[C@@H](C)[C@@H](CN(C)S(=O)(=O)c1ccc(Cl)cc1)O2	inactive
C[C@@H]1CCCCO[C@H](CN(C)C(=O)Nc2ccccc2)[C@H](C)CN([C@@H](C)CO)C(=O)c2cc(NC(=O)Nc3ccc(F)cc3)ccc2O1	inactive
CC(C)CC#Cc1cnc2c(c1)C(=O)N([C@@H](C)CO)C[C@@H](C)[C@H](CN(C)S(=O)(=O)c1ccccc1)O2	inactive
